# Measured values published in PubChem BioAssay (Tox21).
# Unmarked numbers belong to inactive results. Results filed as inconclusive are left out. Where a call stands in place of a potency, no number is given. Calls of active or inactive are those of the source. Unless noted, calls come from the whole dose curve; as a rule, active = well fitted curve in the direction sought with a large enough effect in the repeat runs; inconclusive = weak or mixed curves; inactive = no such curve, though single readings can be large; an effect the other way counts as inactive or inconclusive.
# What was measured:
# [1] = qHTS assay for small molecule agonists of the p53 signaling pathway (AID 651631; calls by dose curve; note: nearly all actives have a fitted effect of over 15% in size)
# How it was run: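 HCT-116 cells carrying a beta-lactamase reporter under p53 response elements were dosed with compound for 16 h at 37 °C. LiveBLAzer B/G FRET substrate was then added for 2 h at room temperature, and fluorescence intensity was read to detect pathway agonism.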
# [2] = qHTS assay for small molecules that induce genotoxicity in human embryonic kidney cells expressing luciferase-tagged ATAD5 (AID 651632); note: nearly all actives have a fitted effect of over 15% in size
# How it was run: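 Increased luciferase signal from ATAD5-tagged reporter cells indicates DNA-damage-driven ATAD5 induction. HEK293T cells are treated for 16 hr at 37C before detection with Amplite.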
# [3] = qHTS assay for small molecule agonists of the p53 signaling pathway - cell viability (AID 651633; calls by dose curve; note: nearly all actives have a fitted effect of over 30% in size; note: potency is the fitted concentration of half-maximal effect)
# How it was run: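 p53RE-bla cells, seeded at 4,000 per well and rested 5 h at 37 C/5% CO2, received compounds in DMSO for 16 h at 37 C. CellTiter-Glo was then added, and luminescence was read after 30 min at room temperature to gauge cytotoxicity.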
# [4] = qHTS assay for small molecules that induce genotoxicity in human embryonic kidney cells expressing luciferase-tagged ATAD5 - cell viability (AID 651634; calls by dose curve; note: nearly all actives have a fitted effect of over 25% in size)
# How it was run: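 Cytotoxicity counterscreen in HEK293T cells bearing an ATAD5-luciferase reporter: live-cell protease activity measured by CellTiter-Fluor fluorescence after 15.5 hr compound exposure.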
# [5] = qHTS assay for small molecule disruptors of the mitochondrial membrane potential - cell viability (AID 720634; calls by dose curve;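 note: human HepG2 liver cancer cells; series mostly up to about 83 µM; nearly all actives have a fitted effect of over 20% in size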)
# How it was run: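 After overnight attachment at 37 C, HepG2 cells received compound or DMSO vehicle for 1 hr. Viability is then taken from ATP-driven luminescence following a 30 min room-temperature CellTiter-Glo step.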
# [6] = qHTS assay to test for compound auto fluorescence at 590 nm (red) in HepG2 cells (AID 720674)
# How it was run: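 Intrinsic compound fluorescence in the red window (Ex/Em 540/590 nm) is measured in attached HepG2 cells exposed for 1 hr, DMSO vehicle as baseline, benchmarked to Rose Bengal sodium.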
# [7] = qHTS assay to test for compound auto fluorescence at 535 nm (green) in HepG2 cells (AID 720675)
# [8] = qHTS assay to test for compound auto fluorescence at 460 nm (blue) in HEK293 cells (AID 720678)
# How it was run: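 Auto fluorescence in the blue band was quantified as triamterene equivalency. HEK293 cells were seeded at 2,000/well, dosed after a 4-5 hr attachment, and kept overnight at 37C before the 405/460 nm reading.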
# [9] = qHTS assay to test for compound auto fluorescence at 590 nm (red) in HEK293 cells (AID 720679)
# How it was run: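 Autofluorescence equivalency to Rose Bengal sodium, 540/590nm, in HEK293 cells exposed overnight to 23 nL compound per well.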
# [10] = qHTS assay to test for compound auto fluorescence at 535 nm (green) in HEK293 cells (AID 720680)
# [11] = qHTS assay to test for compound auto fluorescence at 460 nm (blue) in HEK293 cell free culture (AID 720681)
# How it was run: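 Test compounds were pinned into cell-free culture medium (DMEM with 10% FBS) and fluorescence was read directly at Ex/Em 405/460 nm. Signals were expressed as fluorescence equivalents of triamterene, with DMSO vehicle as control.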
# [12] = qHTS assay to test for compound auto fluorescence at 590 nm (red) in HEK293 cell free culture (AID 720683)
# How it was run: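 Tox21 10K library compounds were pinned into cell-free DMEM with 10% FBS and fluorescence was read at excitation 540 nm. Activity is expressed as Rose Bengal sodium equivalency.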
# [13] = qHTS assay to test for compound auto fluorescence at 590 nm (red) in HepG2 cell free culture (AID 720684)
# How it was run: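 Measured in medium alone (MEM containing 10% FBS) following pintool addition of compound; emission at 590 nm with 540 nm excitation, referenced to Rose Bengal sodium.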
# [14] = qHTS assay to test for compound auto fluorescence at 460 nm (blue) in HepG2 cell free culture (AID 720685)
# How it was run: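 Compound (23 nL) or DMSO pinned into cell-free MEM with 10% FBS; blue fluorescence read at 405/460 nm excitation/emission, expressed as auto-fluorescence equivalency to triamterene.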
# [15] = qHTS assay to test for compound auto fluorescence at 535 nm (green) in HepG2 cell free culture (AID 720686)
# [16] = qHTS assay to test for compound auto fluorescence at 460 nm (blue) in HepG2 cells (AID 720687)
# How it was run: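 Cells (2,000/well in MEM with 10% FBS) attached overnight at 37 C, then were exposed to compound or DMSO for 1 hr at 37 C, 5% CO2. Fluorescence read at Ex/Em 405/460 nm, expressed as triamterene-equivalent signal.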
# [17] = target: Glucocorticoid receptor (Homo sapiens) (UniProt P04150); assay: qHTS assay to identify small molecule agonists of the glucocorticoid receptor (GR) signaling pathway (AID 720691; active = well fitted activation curve with a large enough effect in the signal ratio in the repeat runs, not every such curve was filed as active; the % refers to the signal ratio)
# How it was run: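 Agonist mode in a HeLa line carrying a GRE-controlled beta-lactamase reporter. Compounds act for 18 h at 37 C before a 2 h room-temperature FRET substrate step and fluorescence reading.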
# [18] = target: Glucocorticoid receptor (Homo sapiens) (UniProt P04150); assay: qHTS assay to identify small molecule antagonists of the glucocorticoid receptor (GR) signaling pathway (AID 720692; active = well fitted inhibition curve with a large enough effect in the signal ratio in the repeat runs, not every such curve was filed as active; the % refers to the signal ratio; note: potency is the fitted concentration of half-maximal effect)
# How it was run: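 Cells plated, rested 4 h at 37 C/5% CO2; compounds in DMSO pin-transferred; dexamethasone added to 5 nM final; 18 h at 37 C; B/G FRET substrate added, 2 h room temperature; fluorescence measured.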
# [19] = qHTS assay to test for compound auto fluorescence at 535 nm (green) in HEK293 cell free culture (AID 720682)
# How it was run: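 Green-label autofluorescence (485 nm excitation, 535 nm emission) measured on compound added to cell-free culture medium (DMEM, 10% FBS). Output is expressed relative to fluorescein.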
# [20] = qHTS assay for small molecule disruptors of the mitochondrial membrane potential (AID 720635); note: potency is the fitted concentration of half-maximal effect
# How it was run: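 HepG2 cells (2,000/well) attached overnight at 37C, then took compound for 1 hr at 37C, 5% CO2. Mito-MPS dye was added for 30 min; fluorescence was read at 490/535 nm (monomers) and 540/590 nm (aggregates).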
# Chain of Glucocorticoid receptor (Homo sapiens) (P04150 whole entry, looked up): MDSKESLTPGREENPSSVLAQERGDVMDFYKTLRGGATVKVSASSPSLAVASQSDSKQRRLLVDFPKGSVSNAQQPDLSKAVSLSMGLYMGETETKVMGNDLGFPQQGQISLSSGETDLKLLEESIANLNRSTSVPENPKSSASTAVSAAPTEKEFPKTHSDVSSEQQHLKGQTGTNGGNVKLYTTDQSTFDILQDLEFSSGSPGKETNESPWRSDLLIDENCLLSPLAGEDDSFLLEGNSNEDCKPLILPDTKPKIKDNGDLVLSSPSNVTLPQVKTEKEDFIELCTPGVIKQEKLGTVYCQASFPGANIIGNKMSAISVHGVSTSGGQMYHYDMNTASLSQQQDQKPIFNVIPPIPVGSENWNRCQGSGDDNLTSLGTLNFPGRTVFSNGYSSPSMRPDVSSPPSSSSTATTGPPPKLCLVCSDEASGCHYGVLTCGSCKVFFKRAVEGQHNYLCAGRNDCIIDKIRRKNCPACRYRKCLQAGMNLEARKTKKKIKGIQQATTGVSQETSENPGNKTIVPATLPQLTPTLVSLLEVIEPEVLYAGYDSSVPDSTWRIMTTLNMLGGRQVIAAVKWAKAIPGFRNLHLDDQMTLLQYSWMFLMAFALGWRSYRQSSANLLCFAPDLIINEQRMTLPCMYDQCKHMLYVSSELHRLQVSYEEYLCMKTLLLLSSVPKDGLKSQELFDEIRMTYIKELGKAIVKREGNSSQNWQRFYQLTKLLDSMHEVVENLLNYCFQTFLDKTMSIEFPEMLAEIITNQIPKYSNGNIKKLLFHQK
compound,measurement,setting,value
O=S(=O)(O)CO,Potency,[1],inactive
same,Potency,[2],inactive
same,Potency,[3],inactive
same,Potency,[4],inactive
same,outcome,[5],inactive
same,outcome,[6],inactive
same,outcome,[7],inactive
same,Potency,[8],inactive
same,outcome,[9],inactive
same,outcome,[10],inactive
same,Potency,[11],inactive
same,outcome,[12],inactive
same,outcome,[13],inactive
same,Potency,[14],inactive
same,outcome,[15],inactive
same,Potency,[16],inactive
same,Potency,[17],inactive
same,Potency,[18],inactive
Cc1ccc(Cl)cc1N,Potency,[1],inactive
same,Potency,[2],inactive
same,Potency,[3],inactive
same,Potency,[4],inactive
same,outcome,[5],inactive
same,outcome,[6],inactive
same,outcome,[7],inactive
same,Potency,[8],inactive
same,outcome,[9],inactive
same,outcome,[10],inactive
same,Potency,[11],inactive
same,outcome,[19],inactive
same,outcome,[13],inactive
same,Potency,[14],inactive
same,outcome,[15],inactive
same,Potency,[16],inactive
same,Potency,[17],inactive
same,Potency,[18],inactive
CC(=O)OC(C)C[N+](C)(C)C (stereo not drawn),Potency,[1],inactive
same,Potency,[2],inactive
same,Potency,[3],inactive
same,Potency,[4],inactive
same,outcome,[5],inactive
same,"fluorescence, relative to Rose Bengal",[6],0.553% [at 18.6 µM]
same,"fluorescence, % of fluorescein control",[7],0.0253% [at 18.6 µM]
same,"fluorescence, % of triamterene",[8],-0.423% [at 18.6 µM]
same,"fluorescence, % of fluorescent control",[9],-0.334% [at 18.6 µM]
same,"fluorescence, % of fluorescein",[10],-0.0571% [at 18.6 µM]
same,"fluorescence, % of fluorescent control",[11],-0.0614% [at 18.6 µM]
same,activity change,[19],-0.0135% [at 18.6 µM]
same,"fluorescence, % of Rose Bengal",[13],-0.229% [at 18.6 µM]
same,"fluorescence, % of fluorescent control",[14],-0.0627% [at 18.6 µM]
same,"fluorescence, % of fluorescein control",[15],-0.0048% [at 18.6 µM]
same,Potency,[17],inactive
same,Potency,[18],inactive
[Cl][Nd]([Cl])[Cl],Potency,[1],inactive
same,Potency,[2],inactive
same,Potency,[3],inactive
same,Potency,[4],inactive
same,outcome,[5],inactive
same,outcome,[6],inactive
same,outcome,[7],inactive
same,Potency,[8],inactive
same,outcome,[9],inactive
same,outcome,[10],inactive
same,Potency,[11],inactive
same,outcome,[12],inactive
same,outcome,[13],inactive
same,outcome,[15],inactive
same,Potency,[16],inactive
same,Potency,[17],inactive
same,Potency,[18],inactive
COc1ccc(-c2cc(=S)ss2)cc1,Potency,[1],inactive
same,Potency,[3],inactive
same,Potency,[4],inactive
same,outcome,[5],inactive
same,Potency,[20],2.11 µM (active)
same,outcome,[6],inactive
same,outcome,[7],inactive
same,Potency,[8],inactive
same,outcome,[9],inactive
same,outcome,[10],inactive
same,Potency,[11],inactive
same,outcome,[19],inactive
same,outcome,[12],inactive
same,outcome,[13],inactive
same,Potency,[14],inactive
same,outcome,[15],inactive
same,Potency,[16],inactive
same,Potency,[17],inactive
CCNc1nc(N)nc(Cl)n1,Potency,[1],inactive
same,Potency,[2],inactive
same,Potency,[3],inactive
same,Potency,[4],inactive
same,outcome,[5],inactive
same,outcome,[6],inactive
same,outcome,[7],inactive
same,Potency,[8],inactive
same,outcome,[9],inactive
same,outcome,[10],inactive
same,Potency,[11],inactive
same,outcome,[12],inactive
same,outcome,[13],inactive
same,outcome,[15],inactive
same,Potency,[16],inactive
NC(=O)c1ccccc1[N+](=O)[O-],Potency,[1],inactive
same,Potency,[2],inactive
same,Potency,[3],inactive
same,Potency,[4],inactive
same,outcome,[5],inactive
same,outcome,[6],inactive
same,outcome,[7],inactive
same,Potency,[8],inactive
same,outcome,[9],inactive
same,outcome,[10],inactive
same,Potency,[11],inactive
same,outcome,[19],inactive
same,outcome,[13],inactive
same,Potency,[14],inactive
same,outcome,[15],inactive
same,Potency,[16],inactive
CC/C=C\C/C=C\C/C=C\CCCCCCCC(=O)OCC,Potency,[2],inactive
same,Potency,[3],62.5 µM (active)
same,Potency,[4],inactive
same,outcome,[5],inactive
same,outcome,[6],inactive
same,outcome,[7],inactive
same,Potency,[8],inactive
same,outcome,[9],inactive
same,outcome,[10],inactive
same,Potency,[11],inactive
same,outcome,[19],inactive
same,outcome,[13],inactive
same,Potency,[14],inactive
same,outcome,[15],inactive
same,Potency,[16],inactive
same,Potency,[17],inactive
same,Potency,[18],50.1 µM (active)
CCCCC[C@H](O)/C=C/[C@H]1[C@H](O)CC(=O)[C@@H]1C/C=C\CCCC(=O)O,Potency,[2],inactive
same,Potency,[3],inactive
same,Potency,[4],inactive
same,outcome,[5],inactive
same,Potency,[20],inactive
same,outcome,[6],inactive
same,outcome,[7],inactive
same,Potency,[8],inactive
same,outcome,[9],inactive
same,outcome,[10],inactive
same,Potency,[11],inactive
same,outcome,[19],inactive
same,outcome,[12],inactive
same,outcome,[13],inactive
same,outcome,[15],inactive
same,Potency,[16],inactive
same,Potency,[17],inactive
O=C(O)CNC(=O)c1ccccc1I,Potency,[2],inactive
same,Potency,[3],inactive
same,Potency,[4],inactive
same,outcome,[5],inactive
same,outcome,[6],inactive
same,outcome,[7],inactive
same,Potency,[8],inactive
same,outcome,[9],inactive
same,outcome,[10],inactive
same,Potency,[11],inactive
same,outcome,[19],inactive
same,outcome,[12],inactive
same,outcome,[13],inactive
same,outcome,[15],inactive
same,Potency,[17],inactive
same,Potency,[18],inactive
O=C(c1ccccc1)c1ccc(O)cc1,Potency,[2],inactive
same,Potency,[3],inactive
same,Potency,[4],inactive
same,outcome,[5],inactive
same,Potency,[20],27.6 µM (active)
same,outcome,[6],inactive
same,outcome,[7],inactive
same,Potency,[8],inactive
same,outcome,[9],inactive
same,outcome,[10],inactive
same,Potency,[11],inactive
same,outcome,[19],inactive
same,outcome,[13],inactive
same,Potency,[14],inactive
same,outcome,[15],inactive
same,Potency,[16],inactive
same,Potency,[17],inactive
same,Potency,[18],inactive
CSCC[C@H](NC(=O)[C@H](Cc1c[nH]c2ccccc12)NC(=O)CCNC(=O)OC(C)(C)C)C(=O)N[C@@H](CC(=O)O)C(=O)N[C@@H](Cc1ccccc1)C(N)=O,Potency,[2],inactive
same,Potency,[3],inactive
same,Potency,[4],inactive
same,outcome,[5],inactive
same,Potency,[20],inactive
same,outcome,[6],inactive
same,outcome,[7],inactive
same,Potency,[8],inactive
same,outcome,[9],inactive
same,outcome,[10],inactive
same,Potency,[11],inactive
same,outcome,[12],inactive
same,outcome,[13],inactive
same,Potency,[14],inactive
same,outcome,[15],inactive
same,Potency,[16],inactive
same,Potency,[17],inactive
same,Potency,[18],inactive
CCN(CC)c1cccc(O)c1,Potency,[2],inactive
same,Potency,[3],inactive
same,Potency,[4],inactive
same,outcome,[5],inactive
same,outcome,[6],inactive
same,outcome,[7],inactive
same,Potency,[8],inactive
same,outcome,[9],inactive
same,outcome,[10],inactive
same,Potency,[11],inactive
same,outcome,[12],inactive
same,outcome,[13],inactive
same,Potency,[14],inactive
same,outcome,[15],inactive
same,Potency,[16],inactive
same,Potency,[17],inactive
same,Potency,[18],inactive
CCCCCCCCCCCCCOS(=O)(=O)O,Potency,[2],inactive
same,Potency,[3],68.6 µM (active)
same,Potency,[4],inactive
same,outcome,[5],inactive
same,outcome,[6],inactive
same,outcome,[7],inactive
same,Potency,[8],inactive
same,outcome,[9],inactive
same,outcome,[10],inactive
same,Potency,[11],inactive
same,outcome,[19],inactive
same,outcome,[12],inactive
same,outcome,[13],inactive
same,Potency,[14],inactive
same,outcome,[15],inactive
same,Potency,[16],inactive
